# Assay outcomes: PubChem BioAssay, Broad Institute
# Hits are enriched below; roughly 3.8% of the tested compounds scored in any of these assays.
# HSF1 inhib: HSF1 inhibition; hit rate 0.77% among 300,000; activity change, negative = inhibition, % at 7.5 µM (by protocol); AID 2098; NIH3T3-HGL HSE-luciferase, MG132-induced, luminescence 8 h; stronger effect = lower value;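 active means more than half of replicate wells show activity change below -50%, luminescence cut by over half; inconclusive means some wells, but at most half, below -50%; inactive means no replicate well below -50%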;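 further: luciferase reports HSF-1 transcriptional activity via heat shock element; 0% = median of DMSO wells and -100% = zero luminescence signal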
# esBAF inh: blocks esBAF chromatin remodeling in mouse ES cells; hit rate 2% among 350,000; reporter increase, % at 12.5 µM; AID 602393; Bmi1-luciferase knock-in reporter, 24 h; 100% = twice the neutral-well signal; in the data active means activation above about 40%; inconclusive means no clear call, values can overlap the other calls;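 further: 0% = median of the plate's neutral control wells and 100% = double that signal; a rise in the Bmi1 reporter signal indicates esBAF inhibition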
# HSF1 activator: increases HSF-1 driven luciferase reporter signal; NIH3T3-HGL HSF-1 luciferase reporter, MG132, 8 h; 100% = twice DMSO control signal; activation, % at 9 µM; hit rate 1.7% among 300,000;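 active means mean replicate activation of at least 50% with a set share of replicates each reaching 50%; inconclusive means only one of those two conditions met; inactive means mean below 50% and too few replicates reaching it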;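 further: 0% = median of the neutral control wells and 100% = twice that signal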
# MITF TRPM1 HTS: MITF TRPM1 promoter activation in melanoma cells; activation, % at 12.5 µM; SK-MEL-5 TRPM1-promoter luciferase, 24 h; % of positive control, neutral wells = 0; AID 588334; hit rate 0.75% among 300,000;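 active means mean activation of at least 80% with every replicate also reaching 80%; inconclusive means mean reaches 80% but some replicate falls short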;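 further: 0% = neutral control wells and 100% = parthenolide positive control wells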
# Wnt act: activators of Wnt/beta-catenin signaling; Wnt/beta-catenin reporter cell assay, activator, plate reader; activation, % at 9.35 µM; hit rate 1.2% among 300,000; in the data active means activation above about 30%, passing the limit was not always enough; inconclusive means no clear call, values can overlap the other calls;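 further: 0% = neutral control wells and 100% = positive control wells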
# Numbers without * were called inactive; ? = inconclusive; . = no result shown.
SMILES,HSF1 inhib,esBAF inh,HSF1 activator,MITF TRPM1 HTS,Wnt act
c1ccc(-c2nc(-c3cccnc3)cs2)cc1,9,52*,21,35,11
CC(C)NC(=O)c1cc2ccccc2o1,-12,1,9,.,-2
CO[C@@H]1CN(C)C(=O)c2ccc(NC(=O)c3ccccc3F)cc2OC[C@H](C)N(C(C)=O)C[C@@H]1C,.,1,.,.,.
Cc1cccc(/C=C/c2nc3ccccc3c(=O)[nH]2)c1,14,.,3,31,24
Cc1cccc(-c2nc(CN3CCN(Cc4cccc(F)c4)CC3)c(C)o2)c1,-10,0,-5,5,49*
O=c1cc(CCl)[nH]c2nc3ccccc3n12,-5,.,10,6,-4
Cc1ccccc1OCC(=O)O/N=C(\N)Cc1cccs1,2,32,36,44,.
C/C(Cc1ccccc1)=N\NC(=O)CNC(=O)Cc1ccc(Cl)cc1,-53*,.,-63,.,0
COc1ccc(C2Nc3ccccc3C(=O)N2c2ccc(C)cc2)cc1COc1ccccn1 (stereo not given),22,.,58*,31,.
Cc1ccnc(SCc2cc(=O)c(OC(=O)c3ccc(Br)o3)co2)n1,-10,.,-15,0,51*
CN=c1scc(-c2ccccc2F)n1/N=C/c1ccc[nH]1,-87*,-83,-90,-90,-9
Cc1ccn2c(=O)nc(SCC(=O)c3ccccc3)nc2c1,17,42*,12,75,28
CCCN1[C@@H]2c3ccc(-c4ccccc4OC)c(=O)n3C[C@@H]2[C@@H](CO)[C@@H]1C(=O)OC,.,-3,.,.,.
N#Cc1ccccc1NC(=S)NC(=O)c1cccs1,9,45*,32,-9,9
Cc1oc(C(=O)O)cc1COc1ccc2c3c(c(=O)oc2c1C)CCC3,-60*,1,-69,.,-7
Cc1ccc(NC(=O)Nc2ccc3c(c2)N(C)C(=O)CS3)nc1,14,?,7,?,-3
COCCCNC(=S)NNC(=S)Nc1ccccc1,5,.,16,.,42*
O=C(C[C@H]1C=C[C@@H](NC(=O)Nc2ccc(C(F)(F)F)cc2)[C@@H](CO)O1)NCc1cccc(F)c1,.,3,.,.,.
COc1ccc(S(=O)(=O)N(C)C[C@@H]2Oc3ccc(NC(=O)C4CCCCC4)cc3C(=O)N([C@@H](C)CO)C[C@H]2C)cc1,.,-3,.,.,.
CC(C)OC(=O)N(C)C[C@H]1OCc2cn(nn2)CCCC(=O)N([C@H](C)CO)C[C@H]1C,.,0,.,.,.
C[C@@H]1CN([C@H](C)CO)C(=O)c2cc(NC(=O)Cc3ccccc3)ccc2O[C@H]1CN(C)C(=O)Nc1ccc2c(c1)OCO2,.,20,.,.,.
COc1ccc(Cl)cc1NC(=O)CCn1c(=O)oc2ccccc21,15,-4,11,-3,-5
Clc1ccccc1CSc1cnnc2ccccc12,.,45*,.,48,-5
C[C@@H](NC(=O)[C@@H]1[C@@H](CO)[C@@H]2Cn3c(ccc(-c4cccnc4)c3=O)[C@@H]2N1C)c1ccccc1,.,0,.,.,.
O=C(NC1CCCCC1)c1ccc2ccccc2c1,.,56*,.,.,49*
SMILES,HSF1 inhib,esBAF inh,HSF1 activator,MITF TRPM1 HTS,Wnt act
CSCCC(NC(=O)c1ccco1)C(=O)NCC1CCCCC1 (stereo not given),.,7,.,-6,5
O=S(=O)(c1cccs1)N1CCN(Cc2nc3ccccc3s2)CC1,-9,-4,-23,.,36*
C[C@@H]1CN([C@@H](C)CO)C(=O)c2cc(NC(=O)CCCN(C)C)ccc2O[C@H]1CN(C)Cc1ccncc1,.,-1,.,.,.
Cc1cc(C(=O)N/N=C/c2c(C)nn(-c3ccccc3)c2Cl)n[nH]1,3,52*,-1,.,6
C[C@H](CO)N1C[C@H](C)[C@@H](CN(C)C(=O)Nc2ccccc2)Oc2c(NC(=O)c3cnccn3)cccc2C1=O,.,-1,.,.,.
CN(C)C(=O)C[C@H]1CC[C@@H]2[C@@H](COc3ccc(NC(=O)Nc4cccc(Cl)c4)cc3C(=O)N2C)O1,.,-1,.,.,.
NC(=O)c1ccccc1NC(=O)/C=C/c1cccc(Cl)c1,7,76*,-2,.,.
O=C(N=C1SCC(=O)N1c1ccccc1)c1ccco1,.,46*,.,51,.
CC(=O)c1ccc(NC(=O)c2cc3ccccc3o2)cc1,20,39,31,31,39*
COc1ccc(NC(=O)c2ccco2)cn1,3,-8,18,26,1
